# Test results from ChEMBL document CHEMBL3988442, “University of Dundee, Small-Polar-MMV Screening Library” (2021).
# Target: AMP-activated protein kinase, AMPK (Homo sapiens) (UniProt P54646+O43741+P54619+Q9UGJ0+Q9Y478+Q13131+Q9UGI9)
# Experiment: AMP-dependent Kinase enzyme assay. An in vitro enzyme assay that detects ADP turnover that is directly proportional to AMPK activity. This uses naive AMPK that is activated during the assay with MK-8722
# Assay type: functional
# Set-up: scale not given: direction of the effect not stated beside the values
# Settings: 30 µM
row,Structure (SMILES),Percent Effect
1,O=C(c1cccnc1)N1CCC(Oc2cccc(C(F)(F)F)c2)CC1,-1.51%
2,Fc1cccc(CN2CCC[C@@H](Cn3nnc(-c4ccccn4)n3)C2)c1,10.2%
3,CN1CCN(C2CCN(C(=O)CCC3CCCC3)CC2)CC1,7.72%
4,Cc1nn(C(C)C)c(C)c1CN1CCN(C2CCCCC2)C(=O)C1,8.49%
5,Cc1ccccc1C(=O)NC[C@@H]1CCN(C(=O)C2(O)CCCC2)C[C@H]1O,2.29%
6,CN(C)c1ncccc1NC(=O)COC1CCCC1,6.19%
7,CCc1nc(CNc2cc(C)nc(-c3cccnc3)n2)cs1,-0.151%
8,COCC(C)(O)CNC(=O)c1cc(-c2ccc(F)cc2)nn1C (stereo not given),2.75%
9,CCC(C(=O)N(Cc1ccccn1)C1CCCCC1)n1cccn1 (stereo not given),1.8%
10,Cc1nc(NC(=O)NCCCN2CCC(C(N)=O)CC2)sc1C,6.51%
11,CN1CC(C(=O)NCc2ccc(Br)cc2F)CC1=O (stereo not given),8.64%
12,CN1C[C@@H]2CC[C@H](CC1=O)N2C(=O)c1ccc(-c2ccccc2)[nH]c1=O,12.5%
13,CCN(C(=O)CS(=O)(=O)c1cc(OC)c(OC)cc1C)C1CC1,19.2%
14,CN(CCC#N)C(=O)Cn1cnc2c(Br)cccc2c1=O,2.35%
15,Cc1n[nH]c(C)c1CCN(C)c1ccc(-c2nc(C3CC3)no2)cn1,-6.17%
16,CCC1c2ccccc2CCN1CCNS(C)(=O)=O (stereo not given),-4.87%
17,NC(=O)NC1(C(=O)N2CCc3c(Cl)cccc3C2)CCCCC1,-3.74%
18,O=C1C(N2CC[C@@H](O)C2)CCCN1Cc1cccc(C(F)(F)F)c1 (stereo not given in full),5.51%
19,CN(CCSc1nncn1C(C)(C)C)c1ccccc1,16.1%
20,Cc1ccc(CCCC(=O)N2CCC(=O)Nc3cccnc32)s1,-8.96%
